# An excerpt weighted towards active compounds, which were near 8.7% of everything screened.
# ALOX12 inh: Primary qHTS assay for inhibitors of human arachidonate 12S-lipoxygenase (ALOX12): Round 2; Polyunsaturated fatty acid lipoxygenase ALOX12 (Homo sapiens), P18054; purified 12hLO, xylenol orange hydroperoxide absorbance; Potency, µM (series often up to 108 µM), inactives show at the highest dose activity change, negative = inhibition, usual class: inhibitors; actives 1.1% (n = 580,000); AID 1671190, 2021; note: % is set by controls: 0 for no effect and ±100 for the full control effect
#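 Hydroperoxide product was detected by ferrous iron/xylenol orange as the 573 to 405 nm absorbance ratio. Arachidonic acid at 40 uM (final) was turned over for 30 min at room temperature by 150 nM human 12hLO, pH 7.0 Hepes buffer, after 15 min compound preincubation.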
# HP1b chromo inh: HTS for Inhibitors of HP1-beta Chromodomain Interactions with Methylated Histone Tails | AlphaScreen HP1-beta / biotin-H3K9me3 peptide binding | Potency, µM (doses to about 114 µM), without a hit: top-dose activity change, negative = inhibition, actives largely listed as inhibitors | actives 0.56% (n = 390,000); note: nearly all actives have a fitted effect of over 70% in size
# Target sequence (P83916 whole entry, looked up): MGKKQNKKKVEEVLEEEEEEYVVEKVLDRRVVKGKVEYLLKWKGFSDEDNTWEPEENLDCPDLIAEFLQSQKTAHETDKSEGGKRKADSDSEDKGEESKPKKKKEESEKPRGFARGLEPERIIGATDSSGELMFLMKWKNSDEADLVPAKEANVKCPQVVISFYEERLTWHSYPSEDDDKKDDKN
#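 AlphaScreen: HP1-beta (50 nM) preformed 30 min with biotin-H3(1-18)K9me3 peptide (50 nM) in PBS pH 7.4, 0.01% Tween-20. Compound added for 30 min at RT, then streptavidin donor/nickel chelate acceptor beads (10 ug/mL) for 30 min.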
# Sfp PPTase inh: qHTS Assay for Inhibitors of Bacillus subtilis Sfp phosphopantetheinyl transferase (PPTase); actives 3.5% (n = 310,000); AID 1490, 2009; Biochemical Sfp PPTase activity, qHTS; Potency, µM, without a hit: largest response in the series, negative = inhibition, hits mostly inhibitors;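 note: the enzyme is Sfp with the accession as filed and its product quenches rhodamine fluorescence; 0% = enzyme reaction without inhibitor and -100% = no enzyme wells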
#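 Step 1, compound plus 15 nM Sfp-PPTase, 15 min, room temperature. Step 2, add rhodamine-CoA (5 uM) and BHQ-2-YbbR (12.5 uM). Step 3, read 525/598 nm fluorescence at 0 and 30 min.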
# BAZ2B inh: qHTS Assay for Inhibitors of BAZ2B; AlphaScreen BAZ2B-H3K14Ac peptide displacement; Bromodomain adjacent to zinc finger domain protein 2B (Homo sapiens), Q9UIF8; Potency, µM (doses to about 114 µM), without a hit: at the top dose activity change, negative = inhibition, hits mostly inhibitors; AID 504333, 2011; actives 4.4% (n = 360,000); note: % is set by controls: 0 for no effect and ±100 for the full control effect; nearly all actives have a fitted effect of over 60% in size
#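 AlphaScreen luminescence quantifies BAZ2B engagement of H3K14Ac peptide; the protein and biotinylated peptide are both at 50 nM final, buffer PBS pH 7.4 with 0.01% Tween-20, all steps at room temperature.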
# JMJD2A Tudor: qHTS Assay for Inhibitors of JMJD2A-Tudor Domain. actives 4.4% (n = 390,000). Potency, µM (highest dose often 114 µM), for inactives: at the highest dose activity change, negative = inhibition, most hits filed as inhibitors. AlphaScreen JMJD2A-Tudor / H3K4me3 peptide binding. Lysine-specific demethylase 4A (Homo sapiens), O75164; note: % is set by controls: 0 for no effect and ±100 for the full control effect; nearly all actives have a fitted effect of over 50% in size
# G9a block: qHTS Assay for Inhibitors of Histone Lysine Methyltransferase G9a; actives 8.8% (n = 350,000); G9a H3K9 monomethylation, AlphaScreen, 2 h; Potency, µM (series often up to 102 µM), for inactives: at the highest dose activity, negative = inhibition, actives largely listed as inhibitors; note: % is set by controls: 0 for no effect and ±100 for the full control effect; nearly all actives have a fitted effect of over 75% in size
# Target sequence (Q96KQ7 913-1193 limits assumed): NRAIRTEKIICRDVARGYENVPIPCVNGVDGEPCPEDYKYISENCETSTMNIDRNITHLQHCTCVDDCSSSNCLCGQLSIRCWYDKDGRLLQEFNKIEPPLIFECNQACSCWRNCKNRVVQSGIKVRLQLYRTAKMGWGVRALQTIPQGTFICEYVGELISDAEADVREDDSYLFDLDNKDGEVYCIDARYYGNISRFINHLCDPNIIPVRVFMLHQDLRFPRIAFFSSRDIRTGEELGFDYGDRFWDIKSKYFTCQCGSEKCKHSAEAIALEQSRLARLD
#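 Step 1: enzyme (final 20 nM) with compound, 15 min RT. Step 2: substrate peptide 500 nM and SAM 20 uM, 2 h RT. Step 3: anti-H3K9me1 antibody and AlphaScreen beads, 10 min, then plate read.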
# * hit, by the source's call; ? = inconclusive; . = no result shown; [ ] = remark or other dose. Calls come from the whole dose curve; as a rule, active = well fitted curve in the direction sought with a large enough effect; inconclusive = small, poorly fitted or top-dose-only effect, or another doubt; inactive = no such curve, though single readings can be large; an effect the other way counts as inactive or inconclusive. Potency is the fitted concentration of half-maximal effect.
SMILES,ALOX12 inh,HP1b chromo inh,Sfp PPTase inh,BAZ2B inh,JMJD2A Tudor,G9a block
CCCCCCn1nc(C(=O)OCC(=O)Nc2cc(C)on2)c2ccccc2c1=O,-8.7%,.,.,.,.,.
CC(NC(=O)/C(C#N)=C\c1ccc(C(C)(C)C)cc1)c1ccccc1 (stereo not drawn),16.1%,.,.,.,.,.
CNC(=O)COc1ncnc2c(Cl)cc(Cl)cc12,-1.1%,.,.,.,.,.
CCNC(=S)N(Cc1cc2cc(C)c(C)cc2[nH]c1=O)C1CCCC1,?,10.6%,8.2%,-15.4%,-25.4%,-4.7%
O=C(CSc1nnc(-c2ccco2)n1CC1CCCO1)N1CCCCC1 (stereo not drawn),5.0%,5.9%,1.8%,-3.8%,-12.7%,?
COc1cc(-c2oc3ccc(C)cc3c(=O)c2O)cc(OC)c1OC,-28.2%,69.5%,.,15.1%,16.5%,2.4%[59 µM]
CCn1c(-c2csc(C(C)C)c2)n[nH]c1=S,?,?,-24.2%,-10.5%,10µM*,1.58µM*
Nc1ccc(/C=C/c2ccc(N)cc2S(=O)(=O)O)c(S(=O)(=O)O)c1,-6.0%[0.22 µM],.,-20.4%,.,.,?
O=C(CCS(=O)(=O)c1ccccc1)N(CCCN1CCOCC1)c1nc2c(F)cccc2s1,?,34.7%,.,?,-11.0%,14.1µM*
CCCOC(=O)CSC1=C(C#N)C(c2ccccc2OCC)C(C#N)C(=O)N1 (stereo not drawn),-18.4%,?,-3.2%,50.1µM*,-31.5%,?
C=CCc1cc(Cl)ccc1OCCOCCNCCOC,-16.0%,?,-16.6%,70.8µM*,10µM*,?
COc1ccc(N2CCN(c3ncnc4c3cnn4-c3ccc(C)cc3C)CC2)cc1,3.2%[57.4 µM],4.3%,0.9%,8.1%,-23.3%,-6.1%[12.7 µM]
COc1ccc(NC(=O)CN(C)C(=O)c2ccc(-c3ccccc3Cl)o2)cc1,-23.4%,14.8%,.,-30.4%,-18.0%,39.8µM*
CCc1cc2c(=O)n(Cc3ccco3)c(SCC(=O)N3CCCc4ccccc43)nc2s1,-4.2%,1.9%,44.7µM*,-8.5%,-18.1%,-5.7%[59 µM]
S=c1nc(-c2sccc2OCc2ccc(Cl)cc2Cl)[nH][nH]1,28.2µM*,-14.4%,?,?,-8.3%[11.4 µM],44.7µM*
O=S(=O)(O)CC(S)CS (stereo not drawn),-5.2%,.,2.82µM*,.,.,-34.1%[2.33 µM]
CCOC(=O)c1c(NS(=O)(=O)Cc2ccccc2)sc2c1CCCC2,?,24.9%,-10.7%,?,-18.8%,?
S=C(Nc1ccc(CN2CCCCC2)cc1)Nc1cccc(Cl)c1Cl,0.0%,22.4%,-8.2%,-24.9%,?,39.8µM*
CC(=O)NCC(=O)OCC(=O)c1ccccc1,-16.1%,21.0%,14.7%,1.7%,-11.0%,-4.7%[59 µM]
CC(C)c1ccc(CNc2ccc(N3CCOCC3)c(C(=O)O)c2)cc1,-3.4%,.,.,.,.,.
N=C(N)SCc1ccccn1,?,-4.4%,4.6%,35.5µM*,22.4µM*,?

# Source: PubChem
